Data taken from PubChem BioAssay (NCI).
The panel holds about 83,000 compounds, 20% with a hit somewhere; the sample as a whole holds those more often.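 Method: cells in 96-well plates; compound added at one concentration; 48 h incubation; percent growth measured; values under 10 scored active.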 Calls of active or inactive are those of the source.

Tested on: MDA-MB-468 breast
Experiment: NCI-60 one-dose screen, 48 h (100 = growth as untreated, 0 = no growth, -100 = all killed)
Conditions: 10 µM unless noted

Structure (SMILES) | growth
Clc1ccc2c(NC3CCC(NC4CCCCC4)CC3)ccnc2c1 (stereo not given) | -7.22% (active)
COc1ccc(-n2c(C(O)c3ccccc3)n[nH]c2=S)cc1 (stereo not given) | 98.6% (inactive)
CCN(CC)CCCOc1ccc2ncnc(Nc3ccc(Oc4cccc(C(F)(F)F)c4)c(Cl)c3)c2c1 | -64.7% (active)
CCN(C)c1ccccc1 | 113% (inactive)
CC[C@H]1OC(=O)[C@H](C)[C@@H](O[C@H]2C[C@@](C)(OC)[C@@H](O)[C@H](C)O2)[C@H](C)[C@@H](O[C@@H]2O[C@H](C)C[C@H](N(C)C)[C@H]2O)[C@](C)(OC)C/C(C)=C2/O[C@@]1(C)C=C2C | -73.7% (active)
CC[C@H](C)[C@H]1NC(=O)[C@@H](N[C@](C)(O)[C@@H](N)CC(C)C)[C@@H](C)OC(=O)[C@H](Cc2ccc(OC)cc2)N(C)C(=O)[C@@H]2CCCN2C(=O)[C@H](CC(C)C)NC(=O)[C@@H](C)C(=O)[C@H](C(C)C)OC(=O)C[C@@H]1O | -31.2% (active)
CC[C@H](Nc1nc(N)nc(N)c1Cl)c1nc2cccc(NCc3ccc(C(=O)NO)cc3)c2c(=O)n1-c1ccccc1 | -34.3% (active)
O=C(Nc1ccc([N+](=O)[O-])cc1)C(=O)Nc1ccc([N+](=O)[O-])cc1 | 105% (inactive)
CN1CCN(CC#CCn2c3c(c4ccccc42)C[C@]2(C)[C@H]4CC=C5[C@@H]6CC(C)(C)CC[C@]6(C(=O)N6CCOCC6)CC[C@@]5(C)[C@]4(C)CC[C@H]2C3(C)C)CC1 | 79.4% (inactive)
C#CC(=O)N(c1ccc(OC)cc1OC)C(C(=O)NCC(=O)OCC)c1cccs1 (stereo not given) | 20.2% (inactive)
CCOc1cc2ncc(C#N)c(Nc3ccc(F)c(Cl)c3)c2cc1NC(=O)/C=C/CN(C)C | -43.9% (active)
O=C1NC(=C(Cl)Cl)/C(=N/S(=O)(=O)NCCc2c[nH]c3ccccc23)N1 | -3.27% (active)
CCN(CC)CCCNCc1cc(-c2ccccc2)nc2cc(Cl)ccc12 | -25.7% (active)
COc1cccc(/C=N/N=C(N)N)c1 | 90% (inactive)
CCCCN1C(=O)/C(=c2\sc3n(c2=O)C2C(NN=3)N(CC)C(=O)N2CC)c2cccc(C)c21 (stereo not given) | 12.4% (inactive)
CC(C)c1ccc2c(c1)CC[C@H]1[C@](C)(C(=O)OCC#CCN3CCCC3)CCC[C@]21C | 52.4% (inactive)
Nc1n[nH]c2cccc(C#Cc3cccc(C(=O)Nc4ccc(CN5CCOCC5)c(C(F)(F)F)c4)c3)c12 | 66% (inactive)
C=C(C)[C@@H]1CC[C@]2(C(=O)N3CCCNCC3)CC[C@]3(C)[C@H](CC[C@@H]4[C@@]5(C)CCC(=O)C(C)(C)[C@@H]5CC[C@]43C)[C@@H]12 | 90.8% (inactive)
COC(=O)c1ccc2[nH]c(O)c(C(=Nc3ccc(N(C)C(=O)CN4CCN(C)CC4)cc3)c3cccc(OC)c3)c2c1 | 37.3% (inactive)
CCOP(=O)(OCC)OC[C@]12CCC(C)(C)C=C1[C@H]1CC[C@@H]3[C@@]4(C)CC[C@H](OP(=O)(OCC)OCC)C(C)(C)[C@@H]4CC[C@@]3(C)[C@]1(C)CC2 | -16.8% (active)

Structure (SMILES) | growth
CCCCCCCCNc1ncnc2c1ncn2Cc1nnc2c3ccccc3c(Cl)nn12 | 40.6% (inactive)
O=C1CSC(=O)N1Cc1cc2ccccc2nc1Cl | 97.8% (inactive)
Cc1cc2c3ccc(C)[n+](C)c3ccc2n1C | 19.1% (inactive)
COc1nc(=O)n(C2C=CC(=O)O2)cc1F (stereo not given) | 11.9% (inactive)
CC1(CO)CCCC12OCCO2 (stereo not given) | 102% (inactive)
Nc1ccc(C(=O)c2ccc(N)c(Br)c2)cc1Br | -0.913% (active)
COc1ncc(-c2ccc3nc(N)n(-c4ccccc4C(F)(F)F)c(=O)c3c2)cc1S(=O)(=O)Nc1ccc(F)cc1F | -37.3% (active)
CC(C)(C)c1ccc(NS(=O)(=O)c2ccc3nc(NC(=O)c4cnccn4)[nH]c3c2)cc1 | -18.6% (active)
COc1cccc(CNC(=O)c2cccc(C3CC(=O)c4c(cc(OC)c(OC)c4OC)O3)c2)c1 (stereo not given) | 20.5% (inactive)
CCn1c2ccccc2c2ccc(C(C)=O)cc21 | 104% (inactive)
COc1ccccc1C(=O)/C=C/c1cc2cccc(OC)c2[nH]c1=O | -43.9% (active)
COc1ccc(/C=C/c2nc3ccccc3c(=O)n2-c2ccc(C#Cc3ccc(C(C)(C)C)cc3)cc2C)c(OC)c1 | 97.9% (inactive)
N#CCCN1CCN(CCC#N)C1=S | 119% (inactive)
COc1c2c(cc3c1C(=O)N[C@@H]1[C@@H](O)[C@@H](O)[C@H](O)C[C@@H]31)OCCO2 | 93.1% (inactive)
O=c1c2c(O)cccc2oc2c3c(cc(O)c12)O[C@H]1OC=C[C@@H]31 | 30.2% (inactive)
COc1ccc(NC(=O)CSc2nnc(-c3ccc4nc(-c5ccccc5)[nH]c4c3)o2)cc1 | 95.5% (inactive)
COc1cc(NCCCCC(C)N)c2nccc(C)c2c1 (stereo not given) | 10.6% (inactive)
Cc1nc2cc(-c3nn(C(C)C)c4ncnc(N)c34)ccc2o1 | -37.7% (active)
CC(CCC(=O)O)(NC(=O)c1ccc([N+](=O)[O-])cc1)C(=O)O (stereo not given) | 112% (inactive)
O=C(O)c1[nH]c(=O)[nH]c(=O)c1[N+](=O)[O-] | 109% (inactive)
